# Compound activity: PubChem BioAssay, several laboratories
# Compounds with a hit are over-represented: about 4% of the library has one in this group of screens.
# GRIN3A LBD mod – NR3A (human) ligand-binding domain modulation; NR3A LBD differential scanning fluorimetry, Tm shift; 0% = protein alone, 100% = glycine-bound protein; Tm shift relative to glycine control, % at 25 µM; hit rate 2.5% among 340,000;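 active = melting temperature shift of at least 10% of the positive control shift, at one fixed dose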
# aDG glyco up – increases alpha dystroglycan glycosylation. Pro5-aDG cells, alpha-DG glycosylation AlphaScreen (IIH6); 0% Pro5, 100% B10-LARGE cell signal. activation, % at 10 µM. hit rate 0.22% among 360,000. AID 624168;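 active = activation of at least 8% versus controls, or a plate z-score of at least 8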;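 also: Pro5 are CHO cells carrying HIG-tagged alpha-DG that lacks glycosylation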
# ADAM10 inh – inhibitors of human ADAM10; O14672; recombinant ADAM10, EDANS/DABCYL FRET peptide cleavage, 3 h; inhibition, % at 7 µM; hit rate 0.62% among 370,000;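 active = inhibition above a per-campaign cutoff equal to the mean of compounds falling between control-based bounds plus 3 SD, cut at about 20% in these data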;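 also: 0% = DMSO wells while the 100% control is not disclosed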
# FAS-TE inh – inhibitors of human fatty acid synthase thioesterase domain. inhibition, % at 15 µM. recombinant FAS-TE, OMFH fluorogenic substrate, fluorescence endpoint. AID 602261. hit rate 0.67% among 360,000;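 active = compounds whose normalised, plate-corrected inhibition of enzyme fluorescence in the single-dose primary screen is 50% or more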;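 also: 0% = DMSO with enzyme and 100% = substrate without enzyme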
# ADAM17 inh – inhibits human ADAM17. recombinant ADAM17, EDANS/DABCYL FRET peptide cleavage. inhibition, % at 6.95 µM. hit rate 0.83% among 370,000;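 active = inhibition above the mean of compounds lying between control limits plus 3 SD, set per campaign, cut at about 8.5% in these data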;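 also: 0% = DMSO-only wells as the low control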
# Target sequence (P78536 215-824 limits assumed): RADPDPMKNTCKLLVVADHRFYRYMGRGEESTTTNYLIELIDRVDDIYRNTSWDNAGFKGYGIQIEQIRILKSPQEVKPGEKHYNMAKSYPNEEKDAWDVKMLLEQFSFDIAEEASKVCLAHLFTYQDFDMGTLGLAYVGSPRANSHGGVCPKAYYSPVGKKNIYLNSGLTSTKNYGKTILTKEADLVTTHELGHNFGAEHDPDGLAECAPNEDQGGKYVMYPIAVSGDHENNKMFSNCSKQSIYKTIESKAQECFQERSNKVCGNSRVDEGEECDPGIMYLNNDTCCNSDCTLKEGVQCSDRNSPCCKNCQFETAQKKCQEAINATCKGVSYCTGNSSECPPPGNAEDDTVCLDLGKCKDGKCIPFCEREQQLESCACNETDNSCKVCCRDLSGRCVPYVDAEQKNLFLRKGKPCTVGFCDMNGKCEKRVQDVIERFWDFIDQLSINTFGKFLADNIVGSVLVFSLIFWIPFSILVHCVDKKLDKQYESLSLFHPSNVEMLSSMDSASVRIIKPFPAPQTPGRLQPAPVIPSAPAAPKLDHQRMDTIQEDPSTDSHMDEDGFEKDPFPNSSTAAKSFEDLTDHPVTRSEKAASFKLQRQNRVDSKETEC
# * marks the source's active call; other numbers are inactive results; / = not tested or not shown.
SMILES,GRIN3A LBD mod,aDG glyco up,ADAM10 inh,FAS-TE inh,ADAM17 inh
Cc1ccccc1NC(=S)NC(NC(=O)c1ccco1)C(Cl)(Cl)Cl (configuration not stated),-10,0,-2,-8,0
Cc1ccc(C(=O)CCC(=O)N2CCN(c3ccccc3O)CC2)cc1,19*,0,5,-2,-6
O=C(N/N=C/C(Cl)=C\c1ccccc1)c1cccs1,13*,1,5,12,-1
O=C(CSc1nnc(-c2ccc3c(c2)OCO3)n1-c1ccccc1)c1ccc(Cl)cc1,3,0,4,-2,4
COc1ccc(-c2nn(-c3ccccc3)cc2C(=O)N(C)CC(=O)Nc2cccc(F)c2)cc1,11*,0,10,19,6
O=C1C=C(c2cc(Cl)cc(Cl)c2)C[C@@H](c2ccc(F)cc2)C1,-3,0,9,31,-4
O=C(Nc1ccc(Br)cc1)c1cccc(S(=O)(=O)Nc2ccccn2)c1,7,0,-8,1,0
CCN1C(=O)C2(C(C#N)=C(N)Oc3c2c(C)nn3-c2ccccc2)c2ccccc21 (configuration not stated),3,0,/,2,/
Cc1[nH]c2ccccc2c1/C=N/NC(=S)NCc1ccccc1,23*,0,14,12,5
CC(C)C(c1nnnn1Cc1ccc(F)cc1)N1CCN(C2CCCC2)CC1 (configuration not stated),-2,0,-10,-2,-6
NS(=O)(=O)c1ccc(NC(=O)COC(=O)c2cn(-c3ccccc3)nc2-c2ccc(F)cc2)cc1,16*,0,3,-8,-2
O=C(CSc1nnc(-c2ccccc2O)n1Cc1ccccc1)NNC(=O)c1ccccc1O,-7,0,-8,3,-3
Nc1ncnc2c1ncn2[C@@H]1O[C@H](CNC(=O)[C@@H](N)C2CCCCC2)[C@@H](O)[C@H]1O,15*,0,2,-10,-4
COc1ccc([C@H]2Oc3cc(O)cc(O)c3C(=O)C2[C@@H]2C(=O)c3c(O)cc(O)cc3O[C@@H]2c2ccc(OC)cc2)cc1 (some centres not stated),28*,/,20,/,8
COc1cccc(NC(=O)Cn2c(=O)n(C)c(=O)c3sc4c(c32)COC(C)(C)C4)c1,-2,0,4,6,0
CC(C)CC(=O)NC(=S)Nc1ccccc1C(F)(F)F,0,0,-2,7,-2
Nc1nc(N2CCCCC2)c(C=O)c(N2CCCCC2)n1,0,0,2,0,-1
CC(C)c1ccc(NC(=O)COC(=O)CSc2nnc(N)s2)cc1,13*,0,-1,-7,-2
Cc1ccc(NC(=O)CSc2nc3nc(C)c(Br)cc3[nH]2)cc1F,14*,0,-2,-5,0
COCC(C)n1c(C)cc(C(=O)COc2ccc(S(=O)(=O)N3CCOCC3)cc2Cl)c1C (configuration not stated),2,0,-29,12,-6
Cc1cccc(C)c1OCc1nnc(NC(=O)CSc2ccc(Cl)cc2)s1,0,0,4,-7,-1
O=C(NCC[C@H]1CC[C@@H](NC(=O)C2CCC2)[C@@H](CO)O1)c1cc(Cl)cc(Cl)c1,/,0,0,/,-1
COCCN(C(=O)COC(=O)c1ccccc1Nc1ccccc1)c1c(N)n(Cc2ccccc2)c(=O)[nH]c1=O,19*,0,-14,4,-11
CCN(CC)CC(C)(C)COC(=O)c1oc2ccccc2c1C,-2,0,-1,-2,-6
Cc1cc(C)c(C#N)c(SCS(=O)Cc2ccccc2)n1 (configuration not stated),-1,0,6,19,1
SMILES,GRIN3A LBD mod,aDG glyco up,ADAM10 inh,FAS-TE inh,ADAM17 inh
c1ccc(Cn2ccnc2SCc2nnc(-c3ccccc3)o2)cc1,11*,0,15,-3,4
COc1ccc(C2C(C(=O)c3ccc(C)o3)=C(O)C(=O)N2Cc2cccnc2)cc1OC (configuration not stated),0,0,-4,-4,2
Cc1ccc(-c2cccc(C(=O)NCc3ccccc3)n2)c2ccccc12,3,0,6,28,1
COc1ccc(NC(=O)CSc2nc3ccc(Nc4nc(N5CCOCC5)nc(N5CCOCC5)n4)cc3s2)cc1,2,0,-2,-2,1
Cc1noc(NS(=O)(=O)c2ccc(NC(=O)c3ccc(N4C(=O)c5ccccc5C4=O)cc3)cc2)c1C,-13,0,3,-10,-1
O=C(Cc1ccccc1Cl)N1CCN(c2ncccn2)CC1,12*,0,0,-4,-2
Cc1cccc(NS(=O)(=O)c2ccc(NC(=O)CN(c3cc([N+](=O)[O-])ccc3C)S(C)(=O)=O)cc2)c1,22*,1,36*,26,14*
Cc1nc2ccc(NC(=O)c3ccc(Cl)s3)cc2s1,27*,0,5,2,2
